# Rows were chosen to be rich in hits. Some 2.4% of all compounds tested hit in one or more screens of this group.
# D2 ag-1 – activates the human D2 dopamine receptor. P14416. HEK293 T-REx D2 cells, calcium flux agonist mode. activation, % at 2 µM. 340,000 tested, 0.53% active;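 active means activation over 3 SD above normal in the single-dose calcium agonist read, cut at about 30% in these data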; further: 0% is about no effect
# Target sequence (P14416 whole entry, looked up): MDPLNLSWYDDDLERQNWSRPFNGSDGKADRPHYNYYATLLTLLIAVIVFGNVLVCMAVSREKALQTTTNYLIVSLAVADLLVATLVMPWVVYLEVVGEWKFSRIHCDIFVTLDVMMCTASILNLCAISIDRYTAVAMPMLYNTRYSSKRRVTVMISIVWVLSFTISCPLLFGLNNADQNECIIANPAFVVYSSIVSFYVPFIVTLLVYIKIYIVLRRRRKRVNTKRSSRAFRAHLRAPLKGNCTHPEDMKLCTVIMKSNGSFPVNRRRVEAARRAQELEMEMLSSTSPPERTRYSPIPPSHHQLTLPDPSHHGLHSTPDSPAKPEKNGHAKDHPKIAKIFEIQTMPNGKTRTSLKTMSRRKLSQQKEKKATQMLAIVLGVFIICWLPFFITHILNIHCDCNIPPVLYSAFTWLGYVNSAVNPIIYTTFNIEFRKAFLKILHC
#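 Tetracycline-induced HEK293 Trex cells with D2 receptor force-coupled to calcium signaling, plated overnight at 30 C and loaded with no-wash calcium dye. Calcium flux read kinetically for 180 s after compound addition; responses flag agonists.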
# D2 antagonist – D2 dopamine receptor (human) antagonism; HEK293 TREx D2 cells, calcium flux, dopamine EC80; inhibition, % at 10 µM; 340,000 tested, 2% active; AID 485344; in the data active means inhibition above about 30%; inactive means below that, where a call was filed; further: 0% is about no effect
#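 Read-out: kinetic calcium fluorescence (1 cycle/s) in inducible HEK293 T-REx D2 cells after an EC80 dopamine addition that followed 180 s compound preincubation. Loss of the dopamine response indicates antagonism.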
# D2 PAM-1 – human D2 receptor positive allosteric modulation; P14416; DiscoveRx D2 beta-arrestin cells, luminescence, 90 min; 100% = 57 uM dopamine signal; potentiation, % (no concentration beside the values); 360,000 tested, 0.23% active; AID 624464; in the data active means potentiation above about 50%; inconclusive means mostly about 30% to 49%
#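 D2 cells co-treated with compound plus 50 nM dopamine (EC20) for 90 min at 37 deg C to detect potentiation. Beta-arrestin recruitment was read as enzyme-fragment luminescence after 1 h at ambient temperature. Full response was set by 57 uM dopamine.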
# D2 ag-2 – agonists of human D2 dopamine receptor (beta-arrestin) | 360,000 tested, 0.084% active | activation, % (test concentration not listed) | AID 624465 | DiscoveRx PathHunter D2 beta-arrestin, luminescence, 90 min; 100% = 57 uM dopamine signal | P14416; in the data active means activation above about 40%; inconclusive means between about 15% and that limit
#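 Agonist mode: compounds alone added to overnight-plated D2 PathHunter cells for 90 min at 37 C, with 57 uM final dopamine (EC100) defining full response. Beta-arrestin recruitment detected by chemiluminescent reagent, read after 1 h at ambient temperature.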
# D2 PAM-2 – positive allosteric modulators of human D2 dopamine receptor; P14416; HEK293 T-REx D2, calcium flux, EC20 dopamine potentiation; potentiation, % at 10 µM; 340,000 tested, 0.34% active; AID 485347;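 active means potentiation over 3 SD above the plate norm, cut at about 30% in these data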; further: 0% is about no effect
#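 Primary screen. Calcium kinetics in induced HEK293 T-REx D2 cells: compound pre-addition 180 s, EC20 dopamine, 180 s more.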
# Numbers without * were called inactive; ? = inconclusive; . = no result shown.
SMILES,D2 ag-1,D2 antagonist,D2 PAM-1,D2 ag-2,D2 PAM-2
CS(=O)(=O)N(CC(N)=O)c1cccc(Br)c1,0.8,-3.8,?,0.9,47.7*
O=C(O)c1ccc(Nc2ncnc3ccccc23)cc1,2.6,31.7*,-7.3,-0.8,2.1
CN(C)S(=O)(=O)c1cccc(NC(=O)c2ccc(OC(F)(F)F)cc2)c1,-0.5,46.3*,-31.4,0.6,-23.6
COc1ccc(NC(=O)N(C)C[C@H]2OCCCC[C@H](C)Oc3ccc(NC(=O)Nc4ccc5c(c4)OCO5)cc3C(=O)N([C@@H](C)CO)C[C@@H]2C)cc1,.,.,2.6,-2.4,.
CCc1ccc(N=c2c([N+](=O)[O-])nn(-c3ccc4c(c3)OCCO4)n2O)cc1,-0.5,18.4,?,10.7,2.2
Cc1ccccc1/C=C\c1nc2ccccc2c(=O)[nH]1,0.5,33.1*,-6.8,-0.7,-7.5
COc1cccc(/C=N/NC(=O)c2ccoc2C)c1O,0.2,-4.2,-5.8,-0.9,6.7
C=CCn1c(COc2ccc(F)cc2)nnc1SCC(=O)NC1CCS(=O)(=O)C1 (configuration not stated),-0.8,3.0,-3.4,-2.4,-11.7
O=C(c1cccc(Cl)c1)C1CCCN(C(=O)c2ccoc2)C1 (configuration not stated),-0.3,5.0,-2.1,-0.8,3.9
Cn1c(C(=O)NCCCN2CCc3ccccc3C2)cc2c(=O)n(C)c3ccccc3c21,0.3,80.5*,-11.9,-1.5,-28.0
OCC(CO)(CO)N=Cc1c(O)ccc2ccccc12,-0.3,-10.1,50.2*,8.4,-7.2
CCCCCc1cc(=O)oc2c(C(CCN3CCN(c4ccccc4)CC3)c3ccc(N(C)C)cc3)c(OC)cc(OC)c12 (configuration not stated),7.1,21.2,-18.3,1.3,3.7
CCc1ccc(Cn2nnc3c(=O)[nH]c(C4CCCN(C(=O)c5cccc(Cl)c5)C4)nc32)cc1 (configuration not stated),.,.,.,.,-5.4
COC(=O)c1ccc(CN(C(=O)N2CCN(C)CC2)S(=O)(=O)c2ccc(C)cc2)cc1,0.2,2.2,-7.2,-4.2,-4.6
COc1ccccc1C/C(N)=N/OC(=O)c1cccc([N+](=O)[O-])c1,-0.7,3.8,69.8*,?,3.3
C=Cc1ccc(N=Cc2c(O)ccc3ccccc23)cc1,2.3,43.5*,2.5,-1.4,16.4
O=C(CSC1=NCCN1)Nc1cccc([N+](=O)[O-])c1,-0.4,49.1*,-22.1,-3.9,-21.5
CC1CCCN(CCCNC(=O)C2CCCN(c3ncnc4c3nc3n4CCCCC3)C2)C1 (configuration not stated),-0.3,-2.8,-17.1,-1.8,-1.9
COc1ccc(-c2noc(COc3cc(C)ccc3C)n2)cc1OC,0.5,.,.,.,-1.9
CCN(CC)CCNC(=O)c1cc2cc(Br)ccc2s1,-0.9,50.3*,-15.4,0.0,-4.6
COc1ccc(OCC(O)CN2CCN(c3ccc(OC)cc3)CC2)cc1 (configuration not stated),2.5,-6.0,-39.2,-4.7,8.3
Cc1cc2ccccc2n1CCNC(=O)c1ccccc1F,.,.,.,.,-11.3
COC(c1ccccc1)c1nnc(CCC(=O)N2CCCCCCC2)o1 (configuration not stated),-1.5,-16.5,2.5,1.4,7.4
Cc1ccc2scc(N3CCc4ccccc4C3)c(=O)c2c1,0.1,.,.,.,-20.9
O=C(CCc1ccc(S(=O)(=O)N2CCOCC2)cc1)N/N=C/c1ccc(F)cc1F,0.2,-12.2,-6.7,1.1,-5.7
SMILES,D2 ag-1,D2 antagonist,D2 PAM-1,D2 ag-2,D2 PAM-2
N#Cc1cc2c(=O)n3ccccc3nc2n(-c2ccccc2Cl)c1=O,-1.5,-1.7,-1.4,-3.3,0.8
Cc1cc(C)n(-c2ccc([N+](=O)[O-])cc2)n1,-0.7,34.2*,-0.7,2.0,-2.1
COC(=O)c1ccc(CC2(C)C(=O)Nc3ccc(-c4cccc(C(F)(F)F)c4)cc32)o1 (configuration not stated),.,.,0.2,-1.5,.
COc1ccc(NC(=O)CN(C)C(=O)c2ccccc2OC)cc1,0.2,-2.5,-1.3,-0.9,2.3
COCCn1c(=O)[nH]c2cc(C(=O)OC)ccc2c1=O,0.6,-5.4,21.0,1.1,11.7
COc1ccccc1/C=C/CN1CCN(Cc2ccc(F)cc2)C(CCO)C1 (configuration not stated),.,.,-17.6,-2.1,.
CCCN1CCC(=O)N(CCSc2ccccc2)CC1,0.3,-39.1,-51.7,1.8,1.5
COc1ccc(NC2=NC3(CCCCC3)N=C(N)N2)cc1,-0.4,-22.1,-26.6,-1.6,17.5
Cc1ccc(CSCC(=O)NCc2cccnc2)cc1,-1.1,-1.1,-2.9,0.1,-3.4
Cc1cc(C)c(C#N)c(N2CCN(Cc3ccc4c(c3)OCO4)CC2)n1,0.1,97.8*,-36.7,-5.9,-19.9
COc1ccc(S(=O)(=O)Nc2ccc(N3CCOCC3)cc2)cc1Br,0.0,30.5*,-35.9,-0.4,5.3
COc1ccc2c(C)c(CC(=O)NCCc3ccc(Cl)cc3)c(=O)oc2c1C,-1.2,.,.,.,-1.4
COCC1CCN(Cc2c(C(=O)N3CCN(C4CCCCC4)CC3)nc3ccccn23)C1 (configuration not stated),0.3,-14.0,-49.5,-4.3,-5.1
CC(C)C(NC(=O)c1ccccc1)C(=O)NCc1ccccn1 (configuration not stated),0.8,61.3*,1.8,-0.4,-9.9
O=[N+]([O-])c1ccc(OCCCCN2CCc3ccccc3C2)cc1,-0.7,62.1*,-22.4,4.6,-31.1
Cn1c(SCc2ccccc2)nnc1-c1cnccn1,0.0,37.1*,-0.6,-2.0,-2.4
Cc1ccccc1/C=C/c1nc2ccccc2c(=O)[nH]1,0.1,0.3,-9.1,1.9,3.2
CCOc1cc(-c2noc(N)c2C#N)cc(OCC)c1OCC,0.9,0.9,130.3*,40.8*,27.2
CCOC(=O)c1c(C)sc(-c2c(-c3ccc4c(c3)OCCO4)[nH]c3c2c(=O)[nH]c(=O)n3C)c1O,17.6,.,.,.,-3.6
CCc1ccc(CNc2ccc(N3CCN(C(C)=O)CC3)cc2)cc1,0.3,-2.2,81.5*,12.2,8.5
O=C(Nc1c2c(nn1-c1ccc(Cl)cc1)CS(=O)(=O)C2)C1CC1,0.6,-1.8,-8.6,-4.1,-3.1
O=C(CCN1CCN(C(=O)c2ccco2)CC1)Nc1ccc(F)cc1,33.5*,11.3,-13.4,0.2,-26.7
COc1ccc(-c2cc(C(=O)Nc3cc(Br)ccc3O)no2)cc1,-1.5,35.6*,-0.1,0.5,7.9
O=c1cc(-c2ccc([N+](=O)[O-])cc2)nc2cc(-c3ccc(Cl)cc3)[nH]n12,-1.4,35.5*,.,.,-13.7
Cc1ccc(SC[C@H](c2ccccc2)N2CCN(CCc3ccccc3)CCC2=O)cc1,0.3,40.7*,-30.4,3.1,-8.5

# Source: PubChem (National Center for Advancing Translational Sciences (NCATS))
